The whole screen tested about 360,000 compounds, of which about 350 (0.097%) were called active. Cut-off read from the data, not from the text of the source: active = inhibition above about 16% (passing the limit was not always enough); inconclusive = no clear call, values can overlap the other calls; inactive = below that. The list comes from a sample in which actives are over-represented; it also holds similar structures and randomly drawn compounds.

In this assay the test system is UDP-N-acetylbacillosamine N-acetyltransferase PglD (Campylobacter jejuni). The assay is described as follows: blockers of PglD enzyme activity – biochemical, DTNB colorimetric, single point, primary screen (AID 602405). The settings on record: purified PglD enzyme, DTNB colorimetric CoA detection; at 12.5 µM; active compounds read high.
In general, inhibition refers to the change of the read-out against control, counted positive when it falls. As to `CCCN1C[C@@H](C)[C@@H](OC)CN(C)C(=O)c2ccc(NS(C)(=O)=O)cc2OC[C@@H]1C`, the inhibition is 0.769% (inactive).

Turning to `C[C@H](CO)N1C[C@H](C)[C@H](CN(C)C(=O)Nc2ccc(C(F)(F)F)cc2)Oc2ccc(N(C)C)cc2CC1=O`, the inhibition is 1.24% (inactive).

Regarding `CN(C)Cc1cn(CC[C@H]2CC[C@H](NC(=O)Nc3ccccc3F)[C@@H](CO)O2)nn1`, the inhibition was -0.499% (inactive).

For `CC(=O)N1C[C@@H]2[C@H](c3ccccc31)[C@H](CO)N2Cc1ccc(Cl)cc1`, the inhibition was 2.15% (inactive).

As for `Cc1csc(SCC(=O)Nc2ccc(C)c(S(=O)(=O)N(C)C)c2)n1`, the inhibition is 3.71% (inactive).

`Cc1noc(C)c1S(=O)(=O)N(C)C[C@@H]1Oc2ccc(NC(=O)C3CC3)cc2CC(=O)N([C@@H](C)CO)C[C@@H]1C`: the inhibition is -3.27% (inactive).

`CO[C@@H]1CC[C@@H]2CCOc3ccc(C#N)cc3C(=O)N(C)C[C@@H](OC)[C@@H](C)C(=O)N(C)C[C@H]1O2`: the inhibition was 2.01% (inactive).

For the compound `Cc1ccc(C2=C/C(=C\c3cccnc3)C(=O)O2)cc1`, the inhibition was 49.3% (active).

`CNC(=O)C[C@H]1CC[C@H]2[C@H](COc3ccc(NC(=O)Nc4cccc(C)c4)cc3C(=O)N2C)O1`: the inhibition was -0.336% (inactive).

`O=C(NCC[C@@H]1CC[C@@H](NC(=O)Nc2cc(F)ccc2F)[C@H](CO)O1)Nc1ccc(Cl)cc1`: the inhibition was 0.614% (inactive).

Turning to `CCOC(=O)CSC1=C(C#N)C(c2sccc2C)CC(=O)N1` (stereo unspecified), the inhibition is -0.988% (inactive).

For `CCCNC(=O)[C@H]1[C@H](CO)[C@H]2Cn3c(ccc(C4=CCCC4)c3=O)[C@H]2N1C(=O)CC1CC1`, the inhibition is 0.913% (inactive).

For `C[C@H]1CN([C@@H](C)CO)C(=O)c2cccc(NC(=O)C3CCOCC3)c2O[C@H]1CN(C)S(C)(=O)=O`, the inhibition was -0.415% (inactive).

In the case of `CC(C)CC#Cc1cnc2c(c1)C(=O)N([C@H](C)CO)C[C@H](C)[C@@H](CN(C)C(=O)Cc1cccnc1)O2`, the inhibition is -1.63% (inactive).

As to `C[C@H](CO)N1C[C@H](C)[C@H](CN(C)S(=O)(=O)c2ccccc2)Oc2cc(Br)ccc2S1(=O)=O`, the inhibition was -0.169% (inactive).

For `CCOc1ccc(OCc2ccc(C(=O)Nc3cccc(C)n3)o2)cc1`, the inhibition is 1.24% (inactive).

As to `OC[C@H]1[C@@H](c2ccc(/C=C/c3ccccc3)cc2)[C@H]2CN(Cc3cccnc3)CCCCN21`, the inhibition is -0.638% (inactive).

Turning to `CCCNC(=O)C[C@@H]1C[C@@H]2c3cc(N(C)C)ccc3O[C@@H]2[C@H](CO)O1`, the inhibition is -5.6% (inactive).

In the case of `Cc1noc(C)c1S(=O)(=O)Nc1ccc2c(c1)C(=O)N([C@@H](C)CO)C[C@@H](C)[C@H](CN(C)Cc1ccc(-c3ccccc3)cc1)O2`, the inhibition is -0.726% (inactive).

For `COc1ccc(NC(=O)C2=NNC(=O)CC2)cc1S(=O)(=O)N1CCCCC1`, the inhibition was 25.4% (active).

For `C[C@H](CO)N1C[C@H](C)[C@H](CN(C)S(=O)(=O)c2cn(C)cn2)OCCCC[C@H](C)Oc2ccc(N(C)C)cc2C1=O`, the inhibition is -2.91% (inactive).

For the compound `CCCNC(=O)Nc1ccc2c(c1)C(=O)N(C)C[C@H](OC)[C@H](C)CN[C@@H](C)CO2`, the inhibition was 1.64% (inactive).

Turning to `CN(C)/C=C1\C=C(c2ccccc2)OC1=O`, the inhibition was -0.491% (inactive).

With `COc1ccc(NC(=O)CN(C)C(=O)c2ccc(COc3ccccc3)o2)cc1`, the inhibition was -2.65% (inactive).

`C[C@@H]1CN([C@@H](C)CO)S(=O)(=O)c2ccc(C#Cc3cccnc3)cc2O[C@@H]1CN(C)C(=O)CN(C)C`: the inhibition is 0.034% (inactive).

In the case of `CCCC(=O)Nc1ccc(C(=O)NCCCn2ccnc2)cc1`, the inhibition is -0.628% (inactive).

For the compound `COC(=O)C[C@@H]1C[C@H]2c3cc(NC(=O)CN(C)C)ccc3O[C@H]2[C@H](CO)O1`, the inhibition was 1.44% (inactive).

For the compound `CN1CCN(C(=O)C[C@@H]2C=C[C@@H](NS(=O)(=O)c3cccc(F)c3)[C@@H](CO)O2)CC1`, the inhibition is -7.9% (inactive).

As to `C[C@H]1CCCCO[C@@H](CN(C)C(=O)Nc2cccc3ccccc23)[C@@H](C)CN([C@@H](C)CO)C(=O)c2cc(NS(=O)(=O)c3ccc(Cl)cc3)ccc2O1`, the inhibition is 19.9% (inactive).

Regarding `CCOC(=O)C1CCN(CC(=O)Nc2ccc(OC)c(S(=O)(=O)N3CCCCC3)c2)CC1`, the inhibition is 2.34% (inactive).

On to `Cc1noc(C)c1NC(=O)N(C)C[C@H]1Oc2c(NS(=O)(=O)c3cccs3)cccc2C(=O)N([C@@H](C)CO)C[C@@H]1C`, for which the inhibition is 0.536% (inactive).

`O=C(NCc1ccncc1)C1CCN(C(=O)c2cccc(Cl)c2)CC1`: the inhibition was 22.3% (active).

Take `Cc1ccc(S(=O)(=O)NCC[C@H]2CC[C@H](NC(=O)c3ccccn3)[C@H](CO)O2)cc1`: the inhibition was 0.367% (inactive).

Consider `CCCNC(=O)N1[C@H](C#N)[C@@H](c2ccc(C3=CCCC3)cc2)[C@H]1CO`, for which the inhibition was 10.3% (inactive).

Regarding `C[C@@H]1CN([C@@H](C)CO)C(=O)c2cccc(NS(=O)(=O)c3ccc(Cl)cc3)c2O[C@@H]1CN(C)C(=O)Nc1ccccc1`, the inhibition is 0.684% (inactive).

For `CO[C@@H]1CN(C)C(=O)c2cc(NC(=O)NC3CCCCC3)ccc2OC[C@H](C)N(CC2CCOCC2)C[C@H]1C`, the inhibition was -1.39% (inactive).

With `CC(=O)N(C)C[C@H]1Oc2cc(C#CCN(C)C)ccc2S(=O)(=O)N([C@H](C)CO)C[C@H]1C`, the inhibition was -4.02% (inactive).

Consider `CCOc1ccc(NC(=O)CCNC(=O)c2ccc(Br)cc2)cc1`, for which the inhibition was 1.93% (inactive).

With `C[C@H]1CN([C@@H](C)CO)C(=O)c2cccc(NC(=O)Nc3cccc4ccccc34)c2O[C@@H]1CN(C)C(=O)NC1CCCCC1`, the inhibition is 0.764% (inactive).

Consider `Cc1noc(C)c1S(=O)(=O)N(C)C[C@H]1Oc2ccc(NC(=O)Cc3ccccc3)cc2CC(=O)N([C@@H](C)CO)C[C@H]1C`, for which the inhibition was 2.8% (inactive).

Consider `CCCc1cn(CC[C@@H]2CC[C@H](NS(=O)(=O)c3ccccc3Cl)[C@H](CO)O2)nn1`, for which the inhibition is -0.55% (inactive).

Values taken from PubChem BioAssay AID602405 (Broad Institute, 2012).
